D2 antagonist: antagonizes the human D2 dopamine receptor; P14416; HEK293 TREx D2 cells, calcium flux, dopamine EC80; inhibition, % at 10 µM; hit rate 2% among 340,000; in the data active means inhibition above about 30%; inactive means below that, where a call was filed
Target sequence (P14416 whole entry, looked up): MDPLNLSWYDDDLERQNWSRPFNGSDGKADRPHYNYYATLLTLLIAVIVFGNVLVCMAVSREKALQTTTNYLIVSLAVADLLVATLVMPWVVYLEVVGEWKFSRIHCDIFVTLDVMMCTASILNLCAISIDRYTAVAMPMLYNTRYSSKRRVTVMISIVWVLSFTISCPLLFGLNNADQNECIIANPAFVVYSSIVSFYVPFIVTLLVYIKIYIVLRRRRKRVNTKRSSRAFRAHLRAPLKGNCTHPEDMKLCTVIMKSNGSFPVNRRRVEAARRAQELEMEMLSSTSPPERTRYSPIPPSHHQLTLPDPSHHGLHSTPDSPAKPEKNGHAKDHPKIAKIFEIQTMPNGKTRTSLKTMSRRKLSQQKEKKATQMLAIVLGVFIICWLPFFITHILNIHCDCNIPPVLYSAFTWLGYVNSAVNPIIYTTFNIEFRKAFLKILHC
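Read-out: kinetic calcium fluorescence (1 cycle/s) in inducible HEK293 T-REx D2 cells after an EC80 dopamine addition that followed 180 s compound preincubation. Loss of the dopamine response indicates antagonism.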
D2 PAM-1: D2 dopamine receptor (human) potentiation. P14416. HEK293 T-REx D2, calcium flux, EC20 dopamine potentiation. potentiation, % at 10 µM. hit rate 0.34% among 340,000;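 active means potentiation over 3 SD above the plate norm, cut at about 30% in these data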
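Tetracycline-induced HEK293 T-REx cells force-coupled to calcium signalling expressed D2; compounds were pin-added after a 10 s baseline, read kinetically 180 s, then an EC20 dopamine challenge followed with a further 180 s calcium read.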
D2 ag-1: agonists of human D2 dopamine receptor; hit rate 0.53% among 340,000; activation, % at 2 µM; HEK293 T-REx D2 cells, calcium flux agonist mode;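 active means activation over 3 SD above normal in the single-dose calcium agonist read, cut at about 30% in these data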
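In this primary screen, compounds producing a positive calcium signal within 180 s of addition to tetracycline-induced, force-coupled HEK293 Trex D2 cells are flagged; cells are dye-loaded with a no-wash calcium kit beforehand.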
D2 PAM-2: human D2 receptor positive allosteric modulation. DiscoveRx D2 beta-arrestin cells, luminescence, 90 min; 100% = 57 uM dopamine signal. hit rate 0.23% among 360,000. potentiation, % (no concentration beside the values). P14416; in the data active means potentiation above about 50%; inconclusive means mostly about 30% to 49%
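PathHunter beta-arrestin assay in DiscoveRx D2 cells. Compounds were added with an EC20 of dopamine (50 nM final) for 90 min at 37 deg C. Luminescence was read 1 h after detection reagent, with 57 uM dopamine as the EC100 control.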
D2 ag-2: human D2 receptor agonism in beta-arrestin assay. P14416. DiscoveRx PathHunter D2 beta-arrestin, luminescence, 90 min; 100% = 57 uM dopamine signal. activation, % (concentration not given with the values). hit rate 0.084% among 360,000. AID 624465; in the data active means activation above about 40%; inconclusive means between about 15% and that limit
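DiscoveRx PathHunter D2 beta-arrestin cells (2,100/well) attached overnight, then compound-stimulated 90 min at 37 C in HBSS/10 mM HEPES/0.1% Tween-20 buffer; beta-galactosidase complementation read by luminescence after 1 h at ambient temperature. Dopamine 57 uM final (EC100) as control.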
A number is an active result; . = inactive; ? = inconclusive; / = no result given. Hits are enriched below; roughly 2.4% of the tested compounds scored in any of these assays.

SMILES	D2 antagonist	D2 PAM-1	D2 ag-1	D2 PAM-2	D2 ag-2
Clc1ccccc1OCCCCN1CCCC1	.	.	.	.	.
CC(=O)c1cccc(N(CC(=O)Nc2ccccc2F)S(C)(=O)=O)c1	46.2	.	.	.	.
Cc1cccc(OCc2nnc(SCC(=O)N3CCCC3)o2)c1	.	.	.	.	.
CCOc1ccc(Sc2cc(C(=O)NC(C)c3ccccc3)c3ccccc3n2)cc1 (centres undefined)	/	.	.	/	/
COc1ccc(NC(=O)C(=O)NCCN2CCN(C(=O)c3ccc(C)cc3)CC2)cc1	46.0	.	.	.	.
Cc1cc(=O)oc2ccc(OCC(=O)NCc3ccco3)cc12	.	.	.	.	.
OCC1(CCOc2ccccc2)CCN(Cc2ccc3cccc(F)c3n2)CC1	.	.	.	.	.
C=CCn1c(-c2ccc(OC)c(OC)c2)n[nH]c1=S	.	.	.	.	.
COc1ccc2c(C(=O)c3ccc(C)cc3)n(Cc3ccc(C(N)=O)cc3)[n+]([O-])c2c1	60	.	.	.	.
O=C(NC(NNc1ccc([N+](=O)[O-])cc1)(C(F)(F)F)C(F)(F)F)c1ccc(F)cc1	.	.	.	61	.
O=c1c(-c2cc(-c3ccccc3)nc3c2COc2ccc(Cl)cc2-3)coc2ccc(F)cc12	/	.	.	/	/
N=c1c(C(=O)NCC2CCCO2)cc2c(=O)n3ccccc3nc2n1Cc1ccc(Cl)cc1 (centres undefined)	55.3	.	.	.	.
CCOc1ccccc1NC(=O)C1CCN(S(=O)(=O)c2ccc3c(c2)CCCN3C(C)=O)CC1	/	.	.	/	/
Brc1ccc(Oc2ncc(CN3CCN(c4ccccc4)CC3)s2)cc1	.	.	.	.	44.7
CN(C)/C=N/c1ncc(C(=O)c2ccc(Cl)cc2)s1	57	.	.	.	.
O=C1CC(c2ccc(S(=O)(=O)NCc3ccccc3)cc2)CN1 (centres undefined)	.	.	.	.	.
CCN1CCCC1CNC(=O)c1cc2ccc(OC)cc2[nH]1 (centres undefined)	.	.	.	.	.
CC(C)Oc1ccc(S(=O)(=O)N2CCOCC2)cc1NC(=O)Cc1c(F)cccc1Cl	31	.	.	.	.
CCCSc1nc(-c2ccccc2)[nH]c1S(=O)(=O)c1ccc(C)cc1	/	.	/	/	/
CCOc1cc(-c2noc(N)c2C#N)cc(OCC)c1OCC	.	.	.	130	41
O=C(c1ccccc1F)N1CCN(Cc2ccccc2F)CC1	.	.	.	.	.
COc1cccc(NC(=O)C2CCCN2C(=O)Nc2ccccc2)c1 (centres undefined)	33.5	.	.	.	.
Cc1nn2c(=O)cc(COc3ccc(/C=C(\C#N)C(=O)Nc4ccc(F)cc4)cc3)nc2s1	/	.	.	/	/
Cc1cc(=O)oc2cc(OC(C)C(=O)NC3CCCC3)ccc12 (centres undefined)	.	.	.	.	.
CCCCOc1ccc2c(C)cc(=O)oc2c1OCCCC	43	.	.	.	.
SMILES	D2 antagonist	D2 PAM-1	D2 ag-1	D2 PAM-2	D2 ag-2
O=C(O)CCCC(=O)Nc1cccc(C(F)(F)F)c1	.	.	.	.	.
Cc1ccc(C)c2[nH]c(=O)c(CN(CC3CCCO3)C(=S)NCc3ccco3)cc12 (centres undefined)	.	.	.	.	.
COc1ccc(CC(=O)OCC(=O)NCc2ccco2)cc1	36	.	.	.	.
COc1ccccc1NC(=O)NCCN1CCN(c2cccc(Cl)c2)CC1	53.2	.	.	.	.
COc1ccc(-n2ccnc(NCc3cccs3)c2=O)cc1	/	.	.	/	/
CC(C)OC(=O)c1c(NC(=O)CCn2nnc3ccccc32)sc2c1CCCC2	36.7	/	.	.	.
Nc1nonc1OCCOCCOCCOc1nonc1N	.	.	.	.	.
Cc1nnc2ccc(-c3ccc(NS(C)(=O)=O)cc3)nn12	33	.	.	.	.
Cc1cc(NC(=O)NCc2ccc3c(c2)CCN3C(=O)c2ccccc2)ccc1Br	/	.	.	/	/
Cc1ccc(CNC(=O)c2ccc(Nc3nc4ccccc4n4nnnc34)cc2)cc1	/	.	.	/	/
CN1CCN(CC(O)COc2ccccc2)CC1 (centres undefined)	33	.	.	.	.
O=C(COc1ccccc1F)OCc1cc(=O)n2nc(C3CC3)sc2n1	/	.	/	/	/
C/C(=N\NC(N)=O)c1cc(Cl)cc(Cl)c1O	53.6	.	.	.	.
O=S(=O)(c1ccccc1)N1CCN(CC2CC3C=CC2C3)CC1 (centres undefined)	.	.	.	.	.
CCN1CCN(c2ccc(S(=O)(=O)N3CCCCC3)cc2NC(=O)c2ccc([N+](=O)[O-])s2)CC1	.	.	.	74	?
CCc1nc2c(c(=O)c3ccccc3n2C)c(=O)n1C1CCCCCC1	.	.	58	.	.
COc1ccc(S(=O)(=O)N2CCCCC2)cc1NC(=O)Cc1cccs1	38	.	.	.	.
O=C(NC1CCSC1=O)c1cccc(C(=O)NC2CCSC2=O)c1 (centres undefined)	42.0	.	.	.	.
COCCN(C(=O)CCC(=O)Nc1cc(C)on1)C(C(=O)NC(C)(C)C)c1ccccc1Cl (centres undefined)	45.3	/	.	.	.
O=C(NC1CCN(Cc2ccccc2)CC1)c1cncc(Br)c1	85	.	.	.	.
c1ccc(-c2ccccc2OCCCN2CCCC2)cc1	.	.	.	.	.
CCc1nn2c(=O)cc(COC(=O)Cc3ccccc3)nc2s1	/	.	.	/	/
C=CCOc1ccccc1CN1CCC(Oc2ccc(C(=O)N3CCCCC3)cc2)CC1	47	.	.	.	.
CCCCN(c1ccccc1)c1ncnc2c1cnn2-c1ccc(Cl)cc1	/	.	.	/	/
O=C(CN(C1CCCCC1)S(=O)(=O)c1ccccc1)NCc1ccco1	.	46.5	.	.	.
SMILES	D2 antagonist	D2 PAM-1	D2 ag-1	D2 PAM-2	D2 ag-2
COC(=O)C1=C(C)Nc2nnnn2C1c1cccnc1 (centres undefined)	/	/	/	.	.
Cc1cc(C(N)=O)c2cc(Br)ccc2n1	.	39	.	.	.
CCOC(=O)c1cccc(NS(=O)(=O)c2ccc3[nH]c4c(c3c2)CCCC4)c1	/	.	/	/	/
COc1ccc(OC)c(S(=O)(=O)Nc2ccc(O)c3ccccc23)c1	.	.	.	89	?
Cn1c(=S)[nH]c2scc(-c3cccs3)c2c1=O	/	/	/	67	.
N#CCCN1CCN(Cc2cc(-c3ccccc3)ccc2O)CC1	65	.	.	.	.
CCOC(=O)C(=O)Nc1c(C(=O)Nc2cccc(F)c2)oc2ccccc12	/	.	.	/	/
Cc1cccc(C(=O)Nc2ccc(C(=O)OCc3cc(=O)n4c(C)csc4n3)cc2)c1	/	.	.	/	/

Assay outcomes as filed in PubChem BioAssay.
